Measurements from PubChem BioAssay (NCI).
“And” between values parts separate entries of the source, which are not always exact repeats. Equal entries are not always repeated. About 83,000 compounds went through this panel and 20% of them were active in at least one assay; those are over-represented in the sample as a whole.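 The endpoint reported here, percent growth, reads 100 for growth as untreated, 0 for no net growth and -100 for all cells dead.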 The source made the active and inactive calls.

What follows are compounds tested on M14 melanoma (assay: NCI-60 one-dose screen, 48 h (100 = growth as untreated, 0 = no growth, -100 = all killed)). Settings: 10 µM unless noted.
Procedure: Growth inhibition of the M14 human tumor cell line is measured as a screen for anti-cancer activity. Cells are grown in 96 well plates and exposed to the test compound for 48 hours. Compounds are tested at a single concentration, which is 10^-5 M for most compounds. The reported endpoint is percent growth (GI% or GIPRCNT), where numbers from 0 - 100% represent growth inhibition, and numbers from -100% - 0 represent cell death. For example, a value of 40 represents 60% growth inhibition. A value of 0 means no net growth occurred over the course of the experiment. A value of -40 indicates 40% of cells at the beginning of the experiment died by the end of the experiment. A value of -100 means all cells are dead at the end of the experiment.
NCI-60 Human Tumor Cell Lines Screen was performed using the standard one-dose NCI protocol, which is described in more detail at https://dtp.cancer.gov/discovery_development/nci-60/default.htm.
Compounds with GIPRCNT values below 10 were considered active. Activity score was based on GIPRCNT using the following formula: […]
Score is 0 for GIPRCNT values of 100 or above, 50 for GIPRCNT values of 0, and 100 for GIPRCNT values of -100.

| SMILES | growth |
| --- | --- |
| S=c1ccc2ccccc2[nH]1 | 99.6% (inactive) and 107% (inactive) |
| COCCCNC1=C(C#N)C(=O)NC(c2cccs2)S1 (stereo not given) | 110% (inactive) |
| Cc1onc(-c2c(F)cccc2Cl)c1-c1ncc(-c2ccc(Cl)cc2)o1 | 54.8% (inactive) and 46.6% (inactive) |
| CN(C=O)c1ccccc1 | 95.8% (inactive) |
| CC(C)=NOC(C)C(=O)O (stereo not given) | 94.4% (inactive) |
| Clc1ccc2c(c1)N(C1CCCN(Cc3ccccc3)C1)c1ccccc1S2 (stereo not given) | -26.9% (active) |
| O=C(O)COc1ccccc1F | 103% (inactive) |
| COc1cc([C@@H]2c3cc4c(cc3[C@H](O)[C@H]3COC(=O)[C@@H]23)OCO4)cc(OC)c1OC | 9.16% (active) and -73.8% (active) |
| O=[N+]([O-])c1ccc(N2CCN=N2)cc1 | 82.7% (inactive) |
| COc1cc(NCCCCCNC(C)C)c2ncccc2c1 | 96.9% (inactive) and 90.2% (inactive) |
| O=P(O)(O)OC1C(OP(=O)(O)O)C(OP(=O)(O)O)C(OP(=O)(O)O)C(OP(=O)(O)O)C1OP(=O)(O)O.[Cu+2] (stereo not given) | 102% (inactive) |
| C=CCN1C(=O)c2ccccc2C1=O | 99.9% (inactive) |
| O=c1[nH]c(=O)c2[nH]c(=O)[nH]c2[nH]1 | 91.5% (inactive) |
| CNc1ccc(O)cc1 | 118% (inactive) and 113% (inactive) |
| O=[N+]([O-])c1ccc(NC(c2ccccc2)c2ccc3cccnc3c2O)cc1 (stereo not given) | 8.95% (active) |
| NC1=NC(c2ccccc2)N=C(Nc2ccccc2)N1 (stereo not given) | 81.9% (inactive) and 75.9% (inactive) |
| OC1CCCN(Cc2ccccc2)C1 (stereo not given) | 98.7% (inactive) |
| O=C(c1ccccc1)C1(Br)CCCCC1 | 98.6% (inactive) |
| CC(=O)Nc1ccc(OC(C)=O)cc1 | 0.268% (active) and 103% (inactive) |
| Cc1nc(Nc2ccc(Cl)cc2)c2cnn(-c3ccccc3)c2n1 | 100% (inactive) |

| SMILES | growth |
| --- | --- |
| CC(=O)Oc1cc(C(C)C)c(OCCN(C)C)cc1C | 99.8% (inactive) |
| CC1(C)OC(=O)C(=Cc2ccc(C#N)cc2)C(=O)O1 | 106% (inactive) and 105% (inactive) |
| O=C(N=C1C(=O)C2(CCCCC2)C2(N=C(c3ccccc3)OC2=O)C12CCCCC2)c1ccccc1 (stereo not given) | 78% (inactive) |
| Cc1cc(NC(=O)NC(=O)c2ccccc2N(C)C)ccc1Oc1ncc(Br)cn1 | 22.8% (inactive) and 17.1% (inactive) |
| N=C(N=C(N)N)N1CCOCC1 | 91.1% (inactive) and 97.2% (inactive) |
| CCC(C)(O)CCC(C)(O)CC (stereo not given) | 103% (inactive) |
| COc1ccc(/C=C/C(=O)O)cc1OC | 101% (inactive) and 106% (inactive) |
| O=C(O)c1c2c(nc3ccccc13)Cc1ccccc1-2 | 91.5% (inactive) and 96% (inactive) |
| COc1ccc(CCl)c(C)c1OC | 110% (inactive) |
| COc1cc(NCCCCCCCNC(C)C)c2nccc(C)c2c1 | 82.8% (inactive) and 68% (inactive) |
| CCN(CC)CCNC(=O)c1ccc(NCN2C(=O)NC(c3ccccc3)(c3ccccc3)C2=O)cc1 | 105% (inactive) and 96.3% (inactive) |
| O=C(Nc1ccccc1)OCC(CN1CCCCC1)OC(=O)Nc1ccccc1 (stereo not given) | 86.6% (inactive) and 108% (inactive) |
| C(=N\OCCc1ccccc1)/c1ccccn1 | 115% (inactive) and 117% (inactive) |
| CC(C)(C)OC(=O)NCCc1ccc(N)cc1 | 104% (inactive) |
| Cc1cc2ccccc2c2cc3ccccc3cc12 | 85.1% (inactive) |
| CS(=O)(=O)c1nsc(N)n1 | 104% (inactive) |
| COc1cc2c(cc1O)C(=O)CCCC2 | 97.2% (inactive) |
| OC(CC(c1ccccc1)c1cccc2ccccc12)(c1ccccc1)c1ccccc1 (stereo not given) | 72.1% (inactive) and 77.2% (inactive) |
| O=C1c2ccccc2C(c2ccccc2)C1c1ccccc1 (stereo not given) | 97.7% (inactive) |
| CC1CCC(=O)N1c1ccc(N)cc1 (stereo not given) | 104% (inactive) |
